Source: PubChem BioAssay (National Center for Advancing Translational Sciences (NCATS))
AmpC no deterg: AmpC beta-lactamase inhibition without detergent. P00811. AmpC nitrocefin hydrolysis, absorbance 480 nm, 0.0001% Triton. Potency, µM (titrated, usually from 57.1 µM), for inactives: at the highest dose activity change, negative = inhibition, most hits filed as inhibitors. 0.52% of 330,000 active. AID 485341;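 also: potency is read from the fitted curve at half-maximal effect; plate controls were no compound for no effect and no enzyme for full effect; nearly all actives have a fitted effect of over 20% in size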
Target sequence (P00811 whole entry, looked up): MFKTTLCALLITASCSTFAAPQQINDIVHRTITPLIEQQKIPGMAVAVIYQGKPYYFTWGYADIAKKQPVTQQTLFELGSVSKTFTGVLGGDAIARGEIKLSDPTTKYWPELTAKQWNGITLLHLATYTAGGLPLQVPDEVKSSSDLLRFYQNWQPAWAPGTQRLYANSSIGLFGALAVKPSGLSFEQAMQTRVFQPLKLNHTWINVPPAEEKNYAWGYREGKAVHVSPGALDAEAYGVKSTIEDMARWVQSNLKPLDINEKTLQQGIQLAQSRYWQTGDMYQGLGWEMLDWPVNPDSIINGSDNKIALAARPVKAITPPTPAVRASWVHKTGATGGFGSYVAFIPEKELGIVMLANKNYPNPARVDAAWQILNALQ
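20 mM phosphate pH 7.0 + 0.01% (detergent screen) or 0.0001% Triton X-100; 5.3 nM AmpC reagent; cpd preinc 15 min RT; nitrocefin (800 uM stock) to start; A480 q20 s × 4 min; Activity was normalised to no-enzyme and no-compound control wells.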
AmpC inh detg: AmpC beta-lactamase inhibition with detergent present | P00811 | AID 485294 | Potency, µM (titrated, usually from 114 µM), for the others: at the highest dose activity change, negative = inhibition, actives largely listed as inhibitors | 0.041% of 370,000 active | AmpC hydrolysis of nitrocefin, absorbance 480 nm, 0.01% Triton;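 also: potency is read from the fitted curve at half-maximal effect; 0% = no-compound wells and -100% = no-enzyme wells; nearly all actives have a fitted effect of over 25% in size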
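20 mM phosphate pH 7.0 + 0.01% (detergent screen) or 0.0001% Triton X-100; 5.3 nM AmpC reagent; cpd preinc 15 min RT; nitrocefin (800 uM stock) to start; A480 q20 s × 4 min; Activity was normalised to no-enzyme and no-compound control wells.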
CHX counter: affects cycloheximide protein synthesis inhibition readout, counter-screen | cell reporter, cycloheximide protein synthesis inhibition counterscreen | max response, % | 12% of 300,000 active | AID 2314; in the data active = max response mostly above about 13%, no sharp cut-off; inactive = mostly below about 14%; also: read at 38.3 µM for the half of the compounds with a filed dose; 0% is about no effect
NS1 function inh: inhibitors of influenza NS1 protein function; Potency, µM (titrated, usually from 46.1 µM), for the others: at the highest dose activity, positive = more growth; AID 2326; 0.4% of 270,000 active; calls by dose curve; also: potency is read from the fitted curve at half-maximal effect; actives are rising curves; nearly all actives have a fitted effect of over 50% in size
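A cell-based growth assay was used: compounds that relieve NS1-induced slow growth of budding yeast raise OD600. Assay medium was yeast nitrogen base with ammonium sulphate and -URA supplement, pH 6.0, with 2% galactose.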
Shiga toxin inh: Shiga toxin inhibition. Vero cells, Shiga toxin protein synthesis inhibition reporter. inhibition, % at 38.7 µM. 9.2% of 290,000 active; in the data active = inhibition mostly above about 28%, no sharp cut-off; inactive = mostly below about 43%; also: 0% is about no effect
Numbers without * were called inactive; ? = inconclusive; · = no result given; + = active, no number; ! = repeats disagree; [ ] = another dose, or the depositor's remark. The full list was thinned out, with hits kept by preference. Unless noted, calls follow the shape of the dose curve; as a rule, active = well fitted curve in the direction sought with a large enough effect; inconclusive = small, poorly fitted or top-dose-only effect, or another doubt; inactive = no such curve, though single readings can be large; an effect the other way counts as inactive or inconclusive.

SMILES | AmpC no deterg | AmpC inh detg | CHX counter | NS1 function inh | Shiga toxin inh
COc1ccc(NC(=O)Cn2c(=O)oc3cc(S(=O)(=O)N4CCCC4)ccc32)cc1OC | · | 1% | · | · | ·
CC(=O)Nc1ccc(NC(=O)c2ccccc2C)cc1 | -11% | -1% | 13 | -2% | 24
COc1ccc(Cc2nc3ccc(C(=O)N4CCOCC4)cc3o2)cc1 | 4% | 3% | 68* | 1% | +
Fc1ccc(-c2nc3nc4ccccc4nc3n2Cc2ccco2)cc1 | 16% | -4% | 44* | -28% | 125*
O=C(/C=C/c1ccccc1Cl)Nc1cccc(S(=O)(=O)NC2=NCCCCC2)c1 | -18% | -9% | 23* | ? | 65*
CCCn1nnc(NC(=O)c2ccc(-c3cccc(Cl)c3)o2)n1 | 1% | -10% | 41* | -77% | 140*
COc1ccc(CCNC(=O)CCn2c(=O)c3cccn3c3ccc(F)cc32)cc1OC | · | -2% | · | · | ·
CC(C)C(=O)NCC(c1ccc2c(c1)OCO2)N1CCN(c2ccccc2F)CC1 (stereo not given) | · | -4% | · | · | ·
Cc1ccc(C2C(C(=O)c3cccs3)=C(O)C(=O)N2CCN2CCOCC2)o1 (stereo not given) | 0% | ? | 24* | ? | 50*
CN(Cc1ccc(F)cc1)C(=O)CCc1nnc(-c2ccccc2)o1 | 40% | 6% | 47* | -6% | 108*
CCc1ccc(NS(=O)(=O)c2cccs2)cc1 | -18% | -13% | 10 | -35% | 14
Cc1ccc(-c2cc(C(=O)O)c3cc(Br)ccc3n2)s1 | -22% | -1% | 23* | -60% | 42*
COc1cccc(-n2c(=O)c3sccc3n(Cc3cc(=O)n4cc(Cl)ccc4n3)c2=O)c1 | · | 0% | · | · | ·
CCCCc1ccc(NC(=O)CC(C)(C)C)cc1 | -4% | -9% | 144* | -46% | 164*
COc1ccc(Nc2nc(-c3cc4cccc(OC)c4oc3=O)cs2)cc1 | -33% | -3% | 21* | 16% | 30
COC(=O)c1ccc(N/C=C/C(=O)c2ccc(OC)c(OC)c2)cc1 | -15% | -21% | 8 | 3% | -9
CCCCC(=O)NC1(C(F)(F)F)C(=O)Nc2c1c(=O)[nH]c(=O)n2-c1ccc(C)c(C)c1 (stereo not given) | · | 25% | · | · | ·
O=C(CSc1nncc2ccccc12)Nc1cccc(C(=O)O)c1 | -24% | 0% | 40* | 9% | 99*
CCOC(=O)C1CCN(c2nc3ccccc3nc2C(C#N)C(=O)NCCc2ccccc2)CC1 (stereo not given) | -5% | 10% | 49* | -68% | 88
COc1cc(-c2nc(-c3ccc(-c4ccccc4)nc3OC)no2)cc(OC)c1OC | -22% | -14% | -2 | -4% | -4
Cc1cc(C)c2cc(C(=O)Nc3ccccc3)[nH]c2c1 | -38% | -3% | 42* | -3% | 72*
Cc1cccc(C(=O)N/N=C/c2cc(Br)c(Br)o2)c1 | ? | ? | 19 | -5% | 33*
COC(=O)CC(=O)CSc1nc2cc(C(=O)NC(C)C)ccc2c(=O)n1CCc1ccccc1 | · | 11% | · | · | ·
CCc1ccc(NC(=O)CCc2ccc(C)o2)cc1 | -23% | 0% | 37* | -39% | ·
O=C(OCc1cc(=O)n2nc(-c3cccs3)sc2n1)c1ccccc1 | · | -4% | · | · | ·
SMILES | AmpC no deterg | AmpC inh detg | CHX counter | NS1 function inh | Shiga toxin inh
CCCNC(=S)N1CC2(C)CN(C(=O)C(=O)OC)CC(C)(C1)C2=O | 2% | -7% | 12 | · | 2
Cc1ccc(NC(=O)N(C)c2ccccc2)cc1 | -12% | -2% | 17* | 2% | 48*
COC(=O)c1sc(-c2ccc(Cl)cc2)cc1NC(=O)c1ccccc1C(=O)O | -29% | -10% | 31* | 7% | 72*
CCCC(=O)Nc1nc(-c2ccc3c(c2)OCCO3)cs1 | 11µM* | ? | 40* | -14% | 93*
CCc1nn2c(=O)cc(COC(=O)c3cccc(NC(=O)COc4ccccc4F)c3)nc2s1 | · | -2% | · | · | ·
CC(C)(C)c1ccc(-c2noc(-c3ccc4c(c3)CCO4)n2)cc1 | -5% | -7% | 21* | 2% | 35*
Cc1ccc(NC(=O)CCCn2c3ccccc3c(=O)c3cc(C)ccc32)c(Br)c1 | · | -4% | · | · | ·
N#C/C(=C\c1ccc(-c2ccc(Br)cc2)o1)C(=O)NCCc1c[nH]c2ccccc12 | 8.9µM* | -14% | 0 | 18% | -6
Cc1ccc2nc(-c3ccccc3)cc(C(=O)NCC(c3ccco3)N(C)C)c2c1 (stereo not given) | 24% | -14% | · | · | ·
O=C(CCC1CCCN(C(=O)CCCc2ccccc2)C1)N1CCN(c2ccccn2)CC1 (stereo not given) | 102% | 0% | 22* | -7% | 51
Cc1ccc(NC(=O)N2CCN(c3ncccc3C(F)(F)F)CC2)cc1 | -5% | -5% | 15* | -5% | 26
Cc1ccc(NC(=O)C2CCN(S(=O)(=O)c3cccs3)CC2)cc1C | -31% | ? | 1 | -1% | 23
CSc1ccccc1C(=O)N1CCCCC1 | -5%[2.29 µM] | 0% | 7 | -2% | -4
COc1ccccc1C(=O)Nc1ccnn1C1CCN(C(=O)c2ccoc2C)CC1 | 16% | -3% | 15* | 2% | 13
Cc1noc(C)c1/C=N/Nc1ccccn1 | -10% | -5% | 11 | · | 43
Cc1cc(C)nc(NS(=O)(=O)c2ccc(N3Cc4ccccc4C3=O)cc2)n1 | -40% | -9% | -2 | 15% | 21
COc1ccc(S(=O)(=O)Nc2cc3c4c(c2)CCC(=O)N4CCC3)cc1C | -31% | -17% | · | · | ·
O=C(CSCc1ccccc1Br)Nc1ccccc1 | -24% | ? | 27* | -44% | 18
COc1ccc(/C=C\C(=O)NCC(=O)N/N=C/c2cccc(OC)c2O)cc1 | -21% | -2% | 14 | 0% | 12
COc1ccccc1N1CCN(S(C)(=O)=O)CC1 | -3% | -2% | 12 | 5% | 12
CCOC(=O)c1c(NC(=O)c2cc(OC)c(OC)c(OC)c2)sc2c1CCCC2 | · | 15% | · | · | ·
CCCCOC(=O)c1ccc(NC(=O)C(CCS(C)(=O)=O)NC(C)=O)cc1 (stereo not given) | 60% | 2% | -3 | 1% | -9
CCc1nnc(SCc2nc(-c3ccccc3Cl)oc2C)c2cc3sc(C)cc3n12 | · | 19% | · | · | ·
Cc1occc1C(=O)NCCCc1ccccc1 | -10% | 5% | 25* | -56% | 117
COc1ccc(NC(=O)Nc2nnc(Cc3ccc(OC)c(OC)c3)s2)cc1 | 2% | 0% | -1 | 22% | -4
SMILES | AmpC no deterg | AmpC inh detg | CHX counter | NS1 function inh | Shiga toxin inh
COc1ccc(NC(=O)COC(=O)Cc2c(F)cccc2Cl)cc1OC | 25% | 6% | 21* | -4% | 46
CCc1cc2c(=O)c(-c3ccc4c(c3)OCO4)coc2c(CN(C)C)c1O | 25µM* | 3% | -3 | -1% | 8
CC(=O)Nc1nc(-c2ccc3c(c2)CCN3C(=O)C2CC2)c(C)s1 | 5% | 5% | 7 | 4% | 14
Cc1ccc(NC(=O)/C=C/c2ccccc2Cl)cc1Cl | · | 4% | · | · | ·
C=CCNc1nc(Cl)nc(NCc2ccco2)n1 | -14% | -16% | -2 | -11% | -5
COc1ccc(/C=N/Nc2ccccn2)cc1O | -18% | 1% | 46* | -4% | 70*
